# Screening data: PubChem BioAssay, National Center for Advancing Translational Sciences (NCATS)
# FBPA Giardia inh – qHTS Assay for Inhibitors of Fructose-1,6-bisphosphate Aldolase from Giardia Lamblia | purified Giardia FBPA | actives 0.71% (n = 290,000) | A8B2U2 | Potency, µM (top dose mostly 59.6 µM), for the others: at the highest dose activity, negative = inhibition, hits mostly inhibitors; also: potency is read from the fitted curve at half-maximal effect; % is scaled to controls: 0 for no effect and ±100 for the full control effect; nearly all actives have a fitted effect of over 55% in size
# Target sequence (A8B2U2 whole entry, looked up): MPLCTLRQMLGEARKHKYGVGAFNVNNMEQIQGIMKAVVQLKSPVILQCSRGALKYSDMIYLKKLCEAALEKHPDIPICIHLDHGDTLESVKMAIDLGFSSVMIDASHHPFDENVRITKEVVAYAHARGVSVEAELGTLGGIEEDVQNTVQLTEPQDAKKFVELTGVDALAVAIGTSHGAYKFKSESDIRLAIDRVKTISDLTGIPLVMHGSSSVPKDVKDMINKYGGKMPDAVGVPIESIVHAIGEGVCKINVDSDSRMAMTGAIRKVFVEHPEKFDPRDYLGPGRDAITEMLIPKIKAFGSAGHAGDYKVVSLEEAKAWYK
#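 40 nM FBPA preincubated 10 min at RT with compound (up to 57.5 uM final), then substrate plus GAPDH/TPI/NAD/arsenate coupling and diaphorase/resazurin added. Fluorescence read after 20 min at RT, 525/598 nm.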
# TbPYK inhibitor – qHTS of Trypanosoma Brucei Inhibitors; Potency, µM (top dose mostly 76.8 µM), for the others: top-dose activity, negative = inhibition, actives largely listed as inhibitors; actives 0.12% (n = 410,000); AID 624173, 2012; pyruvate kinase (Trypanosoma brucei), Q57TT1; TbPYK enzyme, Kinase-Glo Plus ATP luminescence, 45 min; also: potency is read from the fitted curve at half-maximal effect; % is scaled to controls: 0 for no effect and ±100 for the full control effect; nearly all actives have a fitted effect of over 50% in size
#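 Enzyme and substrate buffer are dispensed first and compound is pin-transferred. ADP at 130 uM final then starts the reaction, which runs 45 min at room temperature. Detection reagent is added for 10 min before luminescence is imaged.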
# RE007 growth inh – qHTS Assay for Inhibitors of the HIV-1 protein Vpr; Potency, µM (highest dose often 92.2 µM), for the others: at the highest dose activity change, negative = less growth, most hits filed as inhibitors; S. pombe RE007 Vpr strain, BacTiter-Glo ATP luminescence, 24 h; actives 0.21% (n = 360,000); AID 651644, 2012; active = well fitted falling curve with a large enough effect; inconclusive = small, poorly fitted or top-dose-only effect; inactive = no such curve, though single readings can be large or run the other way; also: potency is read from the fitted curve at half-maximal effect; % is scaled to controls: 0 for no effect and ±100 for the full control effect; nearly all actives have a fitted effect of over 50% in size
#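 Fission yeast strain RE007, carrying one chromosomally integrated HIV-1 vpr copy, was seeded at OD 0.01 in PMG+AL medium with 23 nL pinned compound. After 24 h at 30 °C and 99% humidity, viability was read by BacTiter-Glo luminescence.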
# LmPK inhibitor – qHTS Assay for Inhibitors of Leishmania Mexicana Pyruvate Kinase (LmPK); Potency, µM (series often up to 57.5 µM), without a hit: at the top dose activity change, negative = inhibition, hits mostly inhibitors; purified LmPK, Kinase-Glo ATP luminescence, 1 h; Q27686; actives 0.37% (n = 290,000); also: potency is read from the fitted curve at half-maximal effect; % is scaled to controls: 0 for no effect and ±100 for the full control effect
#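 ATP generated from ADP (0.1 mM) and PEP (0.5 mM) by 0.1 nM LmPK over 1 h at room temperature (pH 7.2 imidazole buffer) was detected by coupled luciferase luminescence. Values were normalized to uninhibited and no-enzyme wells.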
# Shiga inhibitor – A qHTS for Small Molecule Inhibitors of Shiga Toxin. Vero cells, Shiga toxin protein synthesis inhibition reporter. inhibition, % at 38.7 µM. actives 9.2% (n = 290,000). AID 2315, 2010; in the data active = inhibition mostly above about 28%, no sharp cut-off; inactive = mostly below about 43%; also: 0% is about no effect
# CHX counter – Cycloheximide Counterscreen for Small Molecule Inhibitors of Shiga Toxin; actives 12% (n = 300,000); max response, %; AID 2314, 2010; cell reporter, cycloheximide protein synthesis inhibition counterscreen; in the data active = max response mostly above about 13%, no sharp cut-off; inactive = mostly below about 14%; also: read at 38.3 µM for the half of the compounds with a filed dose; 0% is about no effect
# Active calls of the source: *; ? = inconclusive; nt = no result shown; + = active, no number; [ ] = remark or other dose. The full list was thinned out, with hits kept by preference. Unless noted, calls follow the shape of the dose curve; as a rule, active = well fitted curve in the direction sought with a large enough effect; inconclusive = small, poorly fitted or top-dose-only effect, or another doubt; inactive = no such curve, though single readings can be large; an effect the other way counts as inactive or inconclusive.
SMILES,FBPA Giardia inh,TbPYK inhibitor,RE007 growth inh,LmPK inhibitor,Shiga inhibitor,CHX counter
CCCCOc1ccc(C(=O)N(Cc2ccc(N(C)C)cc2)Cc2ccco2)cc1,nt,-3%,nt,nt,nt,nt
Cc1ccccc1C(=O)NC1(C(F)(F)F)N=C(c2ccccc2)N(C2CCCCC2)C1=O (stereo not given),nt,-2%,nt,nt,nt,nt
O=C(O)c1ccc(-c2ccccc2C(F)(F)F)o1,8%,0%,14%,-7%,-7,-2
O=C(NCC(c1cccnc1)N1CCc2ccccc21)c1ccc(F)cc1 (stereo not given),nt,-5%,nt,nt,nt,nt
COc1cccc(CNC(=O)Cn2ncn3cccc3c2=O)c1OC,2%,4%,6%,0%,26*,11*
CC(=O)N/N=C\c1cccc(OC/C=C/c2ccccc2)c1,nt,-1%,-1%,0%,159*,59*
Cc1ccc(Nc2nc3ccccc3n3cnnc23)cc1C,-6%,-1%,-4%,3%,31*,37*
COc1ccc(NC(=O)c2sccc2SCc2cccc(C(F)(F)F)c2)cc1,-2%,3%,6%,1%,36*,16*
O=C(CCCN1C(=O)CCC1=O)Nc1ccc2c(c1)OCO2,2%,-5%,2%,0%,53*,11
COc1ccc(-c2noc(N3CCC(C(=O)N4CCN(c5cccc(OC)c5)CC4)CC3)n2)cc1,nt,-5%,nt,nt,nt,nt
CCn1c(SCC(=O)Nc2ccc(F)cc2)nnc1C1CC1,5%,-2%,9%,-5%,23,19*
Cc1ccc(/C(N)=N/OC(=O)c2ccc(F)cc2)cc1,2%,6%,-28%,-2%,91*,49*
COc1nc(-c2ccc(Cl)cc2)nnc1C,-18%,2%,-8%,-14%,10,15*
CC(=O)c1cccc(NC(=O)NN2CCN(C)CC2)c1,3%,2%,5%,-5%,-13,-2
COc1ccc(Nc2ncc(C(=O)Nc3cccc(OC)c3)c3ccccc23)cc1,nt,-3%,nt,nt,nt,nt
O=C(Cn1cnc2ccccc2c1=O)c1ccc(OC(F)F)cc1,-6%,4%,2%,4%,57*,34*
COc1ccc(NC(=O)c2c(C)oc3ccc(O)c(CN4CCC(C)CC4)c23)cc1Cl,nt,-1%,nt,nt,nt,nt
CCN(CC)CCCNC(=O)c1ccc2nc(CCc3ccccc3)oc2c1,nt,-7%,nt,nt,nt,nt
Cc1cccc(CCN=c2c([N+](=O)[O-])nn(-c3ccccc3)n2O)c1,-10%,-4%,9%,1%[11.5 µM],12,12
CCSc1nnc(NC(=O)c2cnccn2)s1,1%,-3%,-20%,-3%,-3,-1
N/C(Cc1ccc([N+](=O)[O-])cc1)=N\OC(=O)c1ccccc1F,-2%,-1%,-10%,9%,38*,18*
Cc1oc(=O)c(NC(=O)c2cccc(Cl)c2)cc1C(=O)c1ccccc1,-19%,?,14µM*,-2%,68*,31*
CSc1ccccc1OCc1cc(C(=O)NCc2cccc(C)n2)no1,3%,2%,-12%,-10%,99*,80*
CCC(=O)Nc1ccc2c(c1)ncn2-c1ccc(C)cc1,-1%,0%,26%,-5%,96*,36*
CCSc1nc(-c2ccccc2OC)nc2c1Cc1c(CO)cnc(C)c1O2,nt,2%,nt,nt,nt,nt
SMILES,FBPA Giardia inh,TbPYK inhibitor,RE007 growth inh,LmPK inhibitor,Shiga inhibitor,CHX counter
Cc1cc2nc3c(c(C(F)(F)F)n2n1)CCCC3,4%,-19%,-9%,-2%,50,5
Cc1cccc2sc(NC(=O)C3CCN(C(=O)c4ccco4)CC3)nc12,-16%,6%,-20%,4%,40,38*
COc1ccc(S(=O)(=O)N(CCc2ccccc2)CC(=O)NCc2ccc(C)cc2)cc1,nt,-8%,nt,nt,nt,nt
COC(=O)c1ccc(Sc2ccc(C)cc2)c(N)c1,3%,-16%,?,2%,57*,57*
O=C(Nc1ccccc1)N1CCCC(c2nc(-c3cccs3)no2)C1 (stereo not given),7%,-14%,10%,-1%,80*,19*
Cc1ccc(N)c(N)c1,-16%,-2%,?,nt,157*,51*
O=C(NCc1ccccc1F)C(c1ccccc1)c1ccccc1,5%,-7%,4%,-2%,10,9
O=C(O)c1ccc2c(c1)C(=O)N(c1cccc(-c3nc4ccccc4s3)c1)C2=O,8%,-4%,-5%,3%,61*,49*
CC(=O)NC1C(OCc2ccccc2)OC2COC(c3ccccc3)OC2C1OCC(=O)O (stereo not given),1%,-15%,0%,-5%,33,41*
C/C(=N/NC(=O)c1ccc(Cn2cccn2)o1)c1cccc(NC(=O)c2ccncc2)c1,-4%,-2%,-1%,-2%,11,19*
CC(C)(C)c1ccc(C(=O)NCc2ccccc2)cc1,-3%,0%,-2%,-4%,53*,26*
Cc1ccc(Nc2c(-c3ccco3)nc3ccccn23)cc1,-20%,-5%,-12%,2%,97*,30*
Cc1cc(C(=O)COc2cccc(-n3cnnn3)c2)c(C)n1-c1ccccc1,-18%,1%,-4%,4%,32,16*
O=C(Nc1cccc(-c2nc3ccccc3o2)c1)C(F)(F)F,nt,-3%,nt,nt,nt,nt
CCN1CCN(C(=O)c2cnn(-c3cccc(C)c3)c2C2CCN(C(=O)OC(C)(C)C)CC2)CC1,nt,2%[15.4 µM],nt,nt,nt,nt
COc1ccc2ccccc2c1/C=N/Nc1ccc(Cl)c(C(=O)O)c1,?,-15%,-25%,14%,56*,15
CC(/C=N/n1c(-c2ccco2)n[nH]c1=S)=C\c1ccco1,-17%,-28%,-17%,-5%,12,-1
C[C@H](NC(=O)CNC(=O)[C@@H](NC(=O)[C@H](Cc1ccccc1)NC(=O)CNC(=O)CNC(=O)[C@@H](N)Cc1ccccc1)[C@@H](C)O)C(=O)N[C@@H](CCCN=C(N)N)C(=O)N[C@@H](CCCCN)C(=O)N[C@@H](CO)C(=O)N[C@@H](C)C(=O)N[C@@H](CCCN=C(N)N)C(=O)N[C@@H](CCCCN)C(N)=O,5%,nt,nt,nt,-13,-3
Cc1cc(C(=O)Nc2ccccn2)no1,5%,-7%,-5%,-22%,44*,23*
COc1ccc(Cl)c2c1[nH]c1nc(SCc3cccnc3)nnc12,1%,1%,-19%,8%,21,10
CC(C)CCC(O)(c1ccccc1)C(CN1CCOCC1)c1ccccc1 (stereo not given),6%,0%,14%,-1%,-8,-2
COc1ccc(-c2ccc(CCC(=O)O)n2CC(=O)Nc2cccc(Cl)c2C)cc1,nt,3%,nt,nt,nt,nt
Oc1ccccc1-c1cc(-c2cccc(F)c2)n[nH]1,1%,1%,?,-18%,122*,37*
